Results: ChEMBL document CHEMBL4513216, “Probing the Open Global Health Chemical Diversity Library for Multistage-Active Starting Points for Next-Generation Antimalarials” (ACS Infect Dis, 2020)
Screen size: about 65,000 compounds; about 2,100 (3.2%) showed an effect of 50% or more. The median lay at about -52%. This excerpt belongs to a sample that is enriched for strong results.

These compounds were tested on Plasmodium falciparum (assay: Screen against P. falciparum Asexual Blood Stage (ABS), at 5uM). Conditions: tested at 5 uM.
Assay type: functional, Dd2
Work on `COc1cccc(OC)c1CNC(Cc1ccsc1)c1ccc(C)cn1` (stereo unspecified) yielded an INHIBITION of 92.5%.
`CC(Nc1nc(-c2ccccc2)nc2c1CCNCC2)c1cccnc1` (stereo unspecified) gave an INHIBITION of 90.9%.
`Cc1cccc(CN2C[C@@H]3OCCN(C)[C@@H]3C2)n1` showed an INHIBITION of -14.4%.
`Cc1c(CC(=O)N2CCN(CC(F)(F)F)CC2)nnn1-c1ccccc1` showed an INHIBITION of -74%.
In the case of `CCc1noc(CN2CCOC3(CCCC3)C2)n1`, the INHIBITION is reported as -159%.
Work on `CC(O)c1cccc(Nc2nc(NCCO)c3ccccc3n2)c1` (stereo unspecified) yielded an INHIBITION of 89.4%.
In the case of `CCOCC(=O)NC(C)Cc1ccccc1Br` (stereo unspecified), the INHIBITION is reported as -68.7%.
`CNC(=O)[C@H]1C[C@@H]2CN(C(=O)c3ccc(C)nc3)C[C@@H]2N1C` was tested, and the INHIBITION was -35.1%.
Compound `CN(C)[C@@H]1CN(Cc2cnn(C)c2)[C@@H]2COC[C@H]12` has an INHIBITION of -104%.
With `OC[C@@H]1CN2CCN(c3ccccn3)C[C@@H]2[C@H]1c1ccccc1` the INHIBITION was -7.96%.
`Cc1cccc2[nH]c(-c3cn(C4CCNCC4)nn3)nc12` was tested, and the INHIBITION was 73.5%.
`O=C1[C@H]2CN(Cc3ccccn3)C[C@H]2CN1c1ccsc1` gave an INHIBITION of -16.2%.
In the case of `CN(C)c1nc2c(c(N(C)Cc3n[nH]c4c3CCCC4)n1)CCNCC2`, the INHIBITION is reported as 84.4%.
In the case of `CO[C@H]1CN(CC2CCOCC2)[C@@H]2CCCO[C@H]12`, the INHIBITION is reported as -48.2%.
With `O=C(C[C@@H]1COC[C@H]2CN(Cc3cccnc3)C[C@@H]12)N1CCCC1` the INHIBITION was -133%.
Work on `O=S1(=O)c2ccccc2OCC2(CCN(CCO)CC2)CN1CC1CC1` yielded an INHIBITION of 76.9%.
For `CN(C)C(=O)CN1CC=C(c2cnn(Cc3ccccc3)c2)CC1`, the INHIBITION was -52.4%.
Compound `CSc1nccc(N2CCC3(CCCN(CC4CC4)C3)C2)n1` (stereo unspecified) has an INHIBITION of -48.7%.
In the case of `CC[C@H]1CN2CC[C@H]1C[C@@H]2CNCc1ccc2c(c1)OCO2`, the INHIBITION is reported as 60.9%.
Work on `Cc1cc(CC(=O)N2CCN(CC3CC3)[C@@H]3CS(=O)(=O)C[C@@H]32)ccc1F` yielded an INHIBITION of -75.7%.
With `COCCN1CCO[C@H]2CN(Cc3cccc(C)n3)C[C@H]21` the INHIBITION was -18.3%.
For `COc1cccc(CN(Cc2ccco2)Cc2[nH]cnc2C)c1`, the INHIBITION was 86.4%.
With `Cc1cc(C)c(CNc2nc3ccccc3cc2CO)c(=O)[nH]1` the INHIBITION was 21.9%.
`Cc1nc(CN2CCOC3(CCCC3)C2)no1` showed an INHIBITION of -138%.
Work on `CC(C)N1CCN(C)C2(CCN(C(=O)c3ccnnc3)CC2)C1=O` yielded an INHIBITION of -37.3%.
`c1csc(CN2C[C@@H]3COC[C@]3(COCc3ccncc3)C2)c1` was tested, and the INHIBITION was -42.6%.
`Cc1noc(C)c1CN(C)C(=O)C1CCCCN1CC(C)C` (stereo unspecified) was tested, and the INHIBITION was 21.5%.
For `CC(C)CNC(=O)C1(Cc2ccccc2-c2cccs2)CCNC1` (stereo unspecified), the INHIBITION was 71.7%.
Compound `CO[C@@H]1CCN(S(=O)(=O)N(C)C)[C@@H]2CN(Cc3cccnc3)C[C@@H]21` has an INHIBITION of -88.2%.
In the case of `O=C(C1CCCCC1)N1CC2(CCNCC2)C1`, the INHIBITION is reported as -23.1%.
In the case of `CN1CCCC(Cc2nccnc2Cl)CC1` (stereo unspecified), the INHIBITION is reported as 5.74%.
For `CCc1cccnc1NCc1cnc(N2CCOCC2)nc1`, the INHIBITION was -53.7%.
`CC(C)Nc1ccnc(N2Cc3cnc(C(C)(C)C)nc3C2)n1` gave an INHIBITION of 50.1%.
With `CC(Cn1cccn1)NCc1nc(-c2cccs2)no1` (stereo unspecified) the INHIBITION was -230%.
For `O=C(Cc1ccccc1)N1C[C@@H]2OCCN(CC3CCCO3)[C@@H]2C1` (stereo partly specified), the INHIBITION was -34.5%.
Work on `c1ccc(Sc2ccc3c(c2)OCO3)c(CNC2=NCCN2)c1` yielded an INHIBITION of 83.7%.
`O=C(CSc1ccccn1)N1CCN(CCO)[C@@H]2CS(=O)(=O)C[C@@H]21` showed an INHIBITION of -35.4%.
Work on `CCN1CCN(c2cncc(Cl)n2)CC1` yielded an INHIBITION of -13.6%.
For `CCc1noc(CN(C)CCC(=O)Nc2ccc(C#N)c(Cl)c2)n1`, the INHIBITION was 11.3%.
Compound `COCC(=O)NC(C)Cc1ccc(Br)cc1` (stereo unspecified) has an INHIBITION of 17.4%.
For `CCN1CCN(C(=O)Cc2ccc(S(=O)(=O)C(F)F)cc2)CC1`, the INHIBITION was -124%.
Compound `CNC(=O)c1ccc2c(c1)C1(CCN(CCOC)CC1)C(=O)N2` has an INHIBITION of -12.8%.
Compound `COCCn1c(C(=O)NCc2n[nH]c(C)n2)cc2ccccc21` has an INHIBITION of -74.2%.
With `COc1cccc(CCNCc2c(C)nn(C)c2N(C)C)c1` the INHIBITION was 49%.
`c1cc(CN2CC[C@H]3C[C@H](c4nc(C5CC5)cs4)O[C@@H]3C2)ccn1` gave an INHIBITION of -49.9%.
Compound `CC(C)N(CCNC(=O)c1[nH]nc2ccc(I)cc12)C(C)C` has an INHIBITION of 86.9%.
Compound `O=C1CSC(c2ccc3c(c2)OCO3)c2cnn(C3CCCCC3)c2N1` (stereo unspecified) has an INHIBITION of -33%.
For `c1cncc(OC[C@@H]2CC[C@H]3[C@H](CCN3Cc3cccs3)O2)c1`, the INHIBITION was -15.5%.
Compound `Cc1ccccc1CC(C)NC(=O)Nc1cnn(CC(N)=O)c1` (stereo unspecified) has an INHIBITION of -23.3%.
`O=C1NC[C@H]2CN(Cc3nccs3)CCN12` was tested, and the INHIBITION was -41.7%.
Work on `CCNC(=O)NC(=O)CNC1(c2noc(C)n2)CCCCC1` yielded an INHIBITION of -46.9%.
Work on `Cc1ccc(C(C)NCCc2nccn2Cc2ccccc2)o1` (stereo unspecified) yielded an INHIBITION of 80.7%.
`CNC(=O)CN1CCO[C@H]2CN(C(=O)c3ccncc3F)C[C@H]21` was tested, and the INHIBITION was -74.6%.
For `CC(C)CCC(=O)N1C[C@H]2CCN[C@H]2C1`, the INHIBITION was -114%.
Compound `Cc1ccc2c(c1)CCC21CCN(CCO)CC1` has an INHIBITION of 15.4%.
`COc1c(C)cnc(CN(C)C2CCCCC2)c1C` gave an INHIBITION of 76.7%.
`CN1CCCC(Cc2cncc(Br)c2)CC1` (stereo unspecified) showed an INHIBITION of -65%.
In the case of `O=C([C@@H]1CC[C@@H]2[C@@H](CCN2Cc2ccncc2)O1)N1CCCCO1`, the INHIBITION is reported as -84.8%.
Compound `Cc1nnc(N2CCCC3(CN(Cc4cccnc4)CCO3)C2)o1` (stereo unspecified) has an INHIBITION of -77.8%.
`O=C(Cc1cccs1)N1C[C@@H]2OCCN(CC3CCCC3)[C@@H]2C1` showed an INHIBITION of -96.4%.
In the case of `Cc1cccc(CN2C[C@@H]3CC[C@H]2CN(Cc2[nH]cnc2C)C3)n1`, the INHIBITION is reported as 50.9%.
With `Cc1nc(CN2CCO[C@@H]3CC(COc4ccccn4)C[C@H]32)cs1` (stereo partly specified) the INHIBITION was -52.4%.
Compound `CCCN(CC)c1cc(C2CCNCC2)nc(C)n1` has an INHIBITION of -70.1%.
Work on `COCC1CC2(CCN(Cc3ccncc3)CC2)CN1C(C)C` (stereo unspecified) yielded an INHIBITION of -68%.
`CNC(C)Cc1ccccc1Sc1ccc(O)cc1` (stereo unspecified) showed an INHIBITION of 88.2%.
Work on `CCc1cccc(NC(=O)CCN2CC=C(c3cnn(C)c3)CC2)c1` yielded an INHIBITION of -33.3%.
With `c1cnn(CC2CCN(c3nc(C4CC4)nc4c3CCNCC4)CC2)c1` the INHIBITION was 91%.
Compound `CN1CCN(C[C@H]2OC[C@@H]3CCN(Cc4ccsc4)C[C@@H]32)CC1` has an INHIBITION of 77.7%.
With `c1cnc(N2CCO[C@@H]3CN(Cc4ccoc4)C[C@@H]3C2)nc1` the INHIBITION was -30.5%.
`Cc1nc(C2(NCC(=O)NC(=O)NCc3cccs3)CCCCC2)no1` gave an INHIBITION of -111%.
`O=C(COc1coc(CN2CCCC2)cc1=O)Nc1cc(Cl)ccc1Cl` gave an INHIBITION of 80.6%.
Work on `COc1ccc(C[C@H]2CN(Cc3ccoc3)CC[C@H]2OC)cc1` yielded an INHIBITION of 75.1%.
Work on `COc1cc(C2SCC(=O)Nc3ccsc32)cc(OC)c1OC` (stereo unspecified) yielded an INHIBITION of -0.914%.
`CC(Cn1cccn1)NCc1csc(-c2cccs2)n1` (stereo unspecified) showed an INHIBITION of -268%.
With `Cn1cc(CN2CC[C@H]3CO[C@H](CNc4ncccn4)[C@H]3C2)cn1` the INHIBITION was -108%.
In the case of `CN1CC=C(c2noc(CCC(=O)N3CCOCC3)n2)CC1`, the INHIBITION is reported as -132%.
With `COc1ccccc1C1CNC(=O)c2nc(-c3ncc[nH]3)[nH]c2C1` (stereo unspecified) the INHIBITION was 89.1%.
`Cc1cc(CN2C[C@@H]3CCCO[C@@H]3[C@H](Nc3ccccn3)C2)no1` gave an INHIBITION of -62.6%.
Compound `Clc1ccc(-c2ccc(C3CNCCO3)nc2)cc1` (stereo unspecified) has an INHIBITION of 85.9%.
Compound `CN1C(=O)C2(CCN(CC3CC3)CC2)c2ccccc21` has an INHIBITION of 25.6%.
For `CC(=O)N1CC2(CCNCC2)c2cc(C)ccc21`, the INHIBITION was 1.98%.
For `Cn1cc(CN2C[C@H]3CCC[C@@]3(COc3ccccn3)C2)cn1`, the INHIBITION was 66.1%.
`O=C(Nc1cccnc1)[C@H]1CN(Cc2nccs2)C[C@H]2OCC[C@@H]12` was tested, and the INHIBITION was -93.3%.
`O=C(NCc1cc2n(n1)CCCNC2)C1(c2ccccc2)CCCCC1` showed an INHIBITION of 73.7%.
Work on `CN(CCOCC1CC1)C(=O)Nc1ccc(C#N)c(Cl)c1` yielded an INHIBITION of -115%.
`CC(C)c1nccc([C@@H]2C[C@@H]3CCN(Cc4ccoc4)C[C@H]3O2)n1` was tested, and the INHIBITION was -35%.
For `CC(Cc1ccccc1Cl)NC(=O)Nc1cnn(CC(N)=O)c1` (stereo unspecified), the INHIBITION was -20.1%.
In the case of `Cc1noc(C)c1CN1C(=O)[C@@H]2CC[C@H]1CN(Cc1ncc[nH]1)C2`, the INHIBITION is reported as -55.8%.
For `O=C1CSC(c2ccc(Cl)cc2Cl)c2c(n(C3CCOCC3)[nH]c2=O)N1` (stereo unspecified), the INHIBITION was -37.1%.
`O=C(c1[nH]nc(C2CC2)c1Cl)N1CCN(S(=O)(=O)c2ccccc2)CC1` was tested, and the INHIBITION was 75.8%.
Work on `O=C1CSC(c2ccsc2)c2c(n(C3CCCC3)[nH]c2=O)N1` (stereo unspecified) yielded an INHIBITION of -94.4%.
For `CC(C)(C)n1cc(C2=CCN(CCNC(N)=O)CC2)cn1`, the INHIBITION was -161%.
Work on `CS(=O)(=O)NC[C@H]1OC[C@@H]2CN(Cc3cccnc3)CC[C@@H]21` yielded an INHIBITION of -58.6%.
Work on `Cc1nc(O)cc(CNC(=O)CC[C@@H]2CCCN3CCCC[C@H]23)n1` yielded an INHIBITION of -4.68%.
`FC(F)CN1CCOC(Cn2cccn2)C1` (stereo unspecified) was tested, and the INHIBITION was -69.4%.
Compound `Cc1nc(-c2ccccc2F)sc1C(=O)N1CCC(=O)CC1` has an INHIBITION of -67.5%.
`Cc1nn(C)c(N(C)C)c1CNC(C)Cc1c(F)cccc1F` (stereo unspecified) showed an INHIBITION of -5.23%.
For `c1cc(N2CCC(CN3CCOCC3)CC2)c2sccc2n1`, the INHIBITION was 92.3%.
`O=C1Nc2ccccc2C12CCN(Cc1nccs1)CC2` gave an INHIBITION of -15.8%.
For `CCNc1ccnc(CN2CCCC2C(=O)Nc2nccs2)c1` (stereo unspecified), the INHIBITION was 95.1%.
`CCOC[C@@H]1CC[C@H]2[C@H](CCN2Cc2c(C)noc2C)O1` was tested, and the INHIBITION was -96.4%.
